Experimental findings from PubChem BioAssay (NCATS) are described below.

Inconclusive results are not listed. Values without a mark were called inactive. Active and inactive are the calls of the source. Calls come from the whole dose curve; as a rule, active = well fitted cell-killing curve with a large enough effect; inconclusive = small, poorly fitted or top-dose-only effect, or effect the other way; inactive = no such curve, though single readings can be large or run the other way.
Potency is the fitted concentration of half-maximal effect.

This assay is described as follows: Quantitative High-Throughput drug screen in 47 multiple myeloma cell lines against the NCATS MIPE library collection: KMS28BM_JCRB cell viability assay (AID 1919874). Note: nearly all actives have a fitted effect of over 35% in size. Conditions: CellTiter-Glo ATP, 48 h; series mostly up to 45.8 µM. Summed up: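 ATP-based luminescence (CellTiter-Glo, 5 min RT incubation) quantified surviving cells following two days' treatment with MIPE 4.0 agents at 37 °C, 5% CO2.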
In general terms: In ATP-based viability assays light output follows the ATP content of the culture.
For `c1ccc2c(CCNc3ccc(Nc4ccncc4)cc3)c[nH]c2c1`, the Potency is 11800 nM (active).

Take `O=C(O)Cn1nnc(-c2cc(N3CCC(Oc4cc(F)ccc4Br)CC3)no2)n1`: the Potency result was “inactive”.

Consider `Cc1[nH]c2ccccc2c1CCNCc1ccc(C=CC(=O)NO)cc1`, for which the Potency is 52.6 nM (active).

As for `Nc1ccccc1NC(=O)c1ccc(CNc2nccc(-c3cccnc3)n2)cc1`, the Potency was 833 nM (active).

In the case of `Cc1cn2cc(C(=O)N(C)CCO)cc(N[C@@H]3CCOc4cccc(C)c43)c2n1`, the Potency entry is “inactive”.

Consider `Cc1cn(-c2cc(NC(=O)c3ccc(C)c(Nc4nccc(-c5cccnc5)n4)c3)cc(C(F)(F)F)c2)cn1`, for which the Potency result was “inactive”.

As for `O=C(O)CCCc1c[nH]c2ccccc12`, the Potency result is “inactive”.

As for `CCCn1c(=O)c2[nH]c(-c3cnn(Cc4cccc(C(F)(F)F)c4)c3)nc2n(CC)c1=O`, the Potency entry is “inactive”.

Take `O=C(C=Cc1cccnc1)NCCCCC1CCN(C(=O)c2ccccc2)CC1`: the Potency is 83.3 nM (active).

Take `CNC(=O)c1c(F)cccc1Nc1nc(Nc2cc3c(cc2OC)CCN3C(=O)CN(C)C)nc2[nH]ccc12`: the Potency is 118 nM (active).

Take `COc1c(N2C[C@@H]3CCCN[C@H]3C2)c(F)cc2c(=O)c(C(=O)O)cn(C3CC3)c12`: the Potency result is “inactive”.

For `COc1cccc(-c2ccc(NC(=O)C3=C(C(=O)O)CCC3)c(F)c2)c1`, the Potency is 18700 nM (active).

Take `CC=C1NC(=O)[C@H]2CSSCCC=C[C@H](CC(=O)N[C@H](C(C)C)C(=O)N2)OC(=O)[C@H](C(C)C)NC1=O`: the Potency is 16.6 nM (active).

With `COc1ccc(CC2c3cc(OC)c(OC)cc3CC[N+]2(C)CCC(=O)OCCCCCOC(=O)CC[N+]2(C)CCc3cc(OC)c(OC)cc3C2Cc2ccc(OC)c(OC)c2)cc1OC` (configuration not stated), the viability, % of control is 110% [at 5.15 µM].

`Cc1cc(CN2CCN(c3c(Br)cnc4nc(-c5ccc(N6CCN(C)CC6)cc5)[nH]c34)CC2)no1`: the Potency is 2960 nM (active).

On to `COc1cc(C(=O)N2CCC(N3CCN(C)CC3)CC2)ccc1Nc1ncc2c(n1)N(C)c1ccccc1C(=O)N2C`, for which the Potency is 3320 nM (active).

On to `O=C(O)CO.[NH2-].[NH2-].[Pt+2]`, for which the Potency result is “inactive”.

Consider `CC1(C)CCC(c2ccc(Cl)cc2)=C(CN2CCN(c3ccc(C(=O)NS(=O)(=O)c4ccc(N[C@H](CCN5CCOCC5)CSc5ccccc5)c(S(=O)(=O)C(F)(F)F)c4)cc3)CC2)C1`, for which the Potency is 332 nM (active).

Consider `Cc1c(Cn2c(C)nc3c(C(=O)O)cc(N4CCOCC4)cc32)cccc1C(F)(F)F`, for which the Potency entry is “inactive”.

As to `CN[C@H]1CCc2cc(OC)c(OC)c(OC)c2-c2ccc(OC)c(=O)cc21`, the Potency was 3.3 nM (active).

Consider `Cc1ccc(C(=O)Nc2cccc(C(F)(F)F)c2)cc1-c1ccc2nc(NCCN3CCOCC3)ncc2c1`, for which the Potency was 18700 nM (active).

Take `COc1ccc(-c2cc3c(C)nc(N)nc3n(C3CCC(OCCO)CC3)c2=O)cn1` (configuration not stated): the Potency is 59 nM (active).

Regarding `COc1cccc(Nc2c(C(N)=O)cnc3c(C)cc(S(=O)(=O)c4cccc(C(=O)N(C)C)c4)cc23)c1`, the Potency entry was “inactive”.

Take `CC(C)Nc1cc(C(F)(F)F)cc2nc(NC(=O)c3cccnc3)nn12`: the Potency result is “inactive”.

As to `CC=CC1=C(C(=O)O)N2C(=O)[C@H](NC(=O)[C@H](N)c3ccc(O)cc3)[C@@H]2SC1`, the Potency result was “inactive”.

Regarding `CC(=O)SC[C@@H](C)C(=O)N1CCC[C@H]1C(=O)N[C@@H](Cc1ccccc1)C(=O)O`, the Potency entry is “inactive”.

For the molecule `CC(O)C1C(=O)N2C(C(=O)O)=C(SC3CNC(C(=O)N(C)C)C3)C(C)C12` (configuration not stated), the Potency entry is “inactive”.
